Only some compounds are listed: those with a hit (about 19% of all), similar ones and a draw of the others.
HT1080 IDH1KD tx = qHTS for induction of synthetic lethality in tumor cells producing 2HG: qHTS for the HT-1080-IDH1KD cell line; 2% of 360,000 active; Potency, µM (series often up to 46.1 µM), most hits filed as cytotoxic; HT-1080 IDH1 knockdown viability, ATP luminescence, 48 h
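% activity derives from luminescence (CellTiter-Glo), normalised to DMSO and no-cell wells. HT-1080-IDH1KD cells, 750/well, had 48 h compound exposure at 37 °C.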
TDP1 cell CPT = qHTS for Inhibitors of human tyrosyl-DNA phosphodiesterase 1 (TDP1): qHTS in cells in presence of CPT. 12% of 420,000 active. chicken DT40 Tdp1-/-;hTDP1 cells + 20 nM CPT, ATP luminescence, 48 h. Potency, µM (highest dose often 46.2 µM), hits mostly inhibitors; also: nearly all actives have a fitted effect of over 55% in size
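Cell growth measured by CellTiter-Glo luminescence after a minimum 48 h, 37 C compound exposure with 20 nM CPT in Tdp1-knockout DT40 cells stably expressing hTDP1, seeded 400/well; qHTS titration format.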
KB-V1 cytotox = qHTS assay for MDR1-selective chemotherapeutics: Primary screen using the drug-selected MDR subline cells KB-V1; KB-V1 MDR cells viability, CellTiter-Glo, 72 h; Potency, µM (series often up to 46.1 µM), usual class: cytotoxic; 3.4% of 400,000 active; AID 1347076, 2019; also: nearly all actives have a fitted effect of over 60% in size
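In this primary screen, KB-V1 cells overexpressing P-gp are incubated with library compounds (lowest to highest concentration) for 72 h at 37 degrees C before a luminescent ATP viability read.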
KB-3-1 tox = qHTS assay for MDR1-selective chemotherapeutics: Primary screen using the parental adenocarcinoma cell KB-3-1; KB-3-1 viability, CellTiter-Glo ATP luminescence, 72 h; AID 1347075, 2019; Potency, µM (highest dose often 46.1 µM), actives largely listed as cytotoxic; 1.4% of 400,000 active; also: nearly all actives have a fitted effect of over 60% in size
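Parental KB-3-1 viability, qHTS format: 72 h compound exposure, 37 °C; CellTiter-Glo; media-only wells and DMSO plates as controls; concentration-effect fits on corrected data.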
HT1080NT lethal = qHTS for induction of synthetic lethality in tumor cells producing 2HG: qHTS for the HT-1080-NT fibrosarcoma cell line; HT-1080-NT fibrosarcoma viability, CellTiter-Glo ATP luminescence, 48 h; Potency, µM (titrated, usually from 46.1 µM), usual class: cytotoxic; 1.6% of 360,000 active;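 also: NT is the 2HG producing partner of a matched IDH1 knockdown line; nearly all actives have a fitted effect of over 55% in size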
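Viability by CellTiter-Glo luminescence after 48 h compound exposure at 37C of HT-1080-NT cells (750/well, RPMI, 5% FBS). % activity scaled between DMSO wells and medium-only wells, then curve-fitted and categorized by curve class.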
DT40 TDP1 no CPT = qHTS for Inhibitors of human tyrosyl-DNA phosphodiesterase 1 (TDP1): qHTS in cells in absence of CPT; 15% of 420,000 active; Potency, µM (titrated, usually from 46.2 µM), hits mostly inhibitors; AID 686978, 2013; DT40 Tdp1-/- hTDP1 cells, no CPT, ATP luminescence, 48 h; also: nearly all actives have a fitted effect of over 55% in size
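A cellular qHTS used chicken DT40 cells lacking endogenous Tdp1 but carrying stably transfected human TDP1. Compounds were applied without camptothecin, and cell growth kinetics were judged by ATP-dependent luminescence after ≥48 hr.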
Numbers stand for hits; n = inactive; u = inconclusive; x = not tested or not shown; [ ] = another dose, or the depositor's remark. Calls follow the shape of the dose curve; as a rule, active = well fitted curve in the direction sought with a large enough effect; inconclusive = small, poorly fitted or top-dose-only effect, or another doubt; inactive = no such curve, though single readings can be large; an effect the other way counts as inactive or inconclusive.

SMILES	HT1080 IDH1KD tx	TDP1 cell CPT	KB-V1 cytotox	KB-3-1 tox	HT1080NT lethal	DT40 TDP1 no CPT
CC(NC(=O)CNC(=S)N(Cc1cccs1)C1CCCC1)c1ccccc1 (stereo not given)	n	u	n	n	n	16µM
CC1O[C@@H](O[C@H](C)CC[C@@H](C)O)C(O)C[C@H]1O (stereo not given in full)	n	n	n	n	n	n
Cc1c(C(=O)Nc2cccc(Cl)c2)oc2ccc(S(=O)(=O)N3CCCCCC3)cc12	x	23µM	n	n	x	u
CCC(C)NC(=O)c1cnn(-c2ccc(Cl)cc2)c1C1CCN(C(=O)OC(C)(C)C)CC1 (stereo not given)	x	u	n	n	x	u
COc1cccc(-c2cncnc2NCc2ccc(OC)cc2OC)c1	x	u	x	x	x	16µM
Cc1noc(C)c1COC(=O)c1cc(C)n(-c2ccccc2)c1C	n	u	7.3µM	u	n	21µM
CCCc1nc(NCc2ccncc2)c2nnn(Cc3ccccc3F)c2n1	18.4µM	u	u	n	u	14.6µM
O=C(NCc1ccccc1)NC(=O)c1ccccc1F	n	n	n	n	n	n
CCc1ccc(NC(=S)N(CCCN2CCOCC2)Cc2ccccn2)cc1	n	n	n	n	n	n
O=C(CN1CCN(c2cccc(Cl)c2)CC1)Nc1ccc([N+](=O)[O-])cc1C(=O)Nc1ccccc1F	n	u	n	n	n	23µM
O=C(c1cccc(S(=O)(=O)N2CCCC2)c1)N1CCN(c2ccccc2F)CC1	n	n	6.5µM	n	n	u
C[C@H]1CN([C@@H](C)CO)S(=O)(=O)c2ccc(Br)cc2O[C@@H]1CN(C)S(=O)(=O)c1ccccc1	n	u	n	n	n	u
COc1ccc(NCC(=O)N/N=C/c2c(C)nn(Cc3ccccc3)c2Cl)cc1	n	n	12µM	n	n	u
O=S(=O)(NN1CCOCC1)c1cc(Cl)cc(Cl)c1O	n	n	n	n	n	n
CC1CN(C(=O)CCC(=O)NCc2ccccc2)c2cc(Cl)ccc2O1 (stereo not given)	n	n	u	n	n	u
Cc1ccc(OCC(=O)NNC(=S)NC(=O)c2ccc(Br)o2)c(C)c1	n	u	n	n	n	13µM
COc1ccc(OC(=O)c2ccc(Cl)cc2)c(C(C)=O)c1	n	n	n	n	n	n
COc1ccc(N/C(N)=N/c2nc(C)cc(C)n2)c(OC)c1	n	26µM	n	n	n	12µM
O=C(N/N=C/c1ccccc1)NC1CCCCC1	n	u	16.4µM	n	n	u
Fc1ccccc1/C=C/c1ccc2ccccc2n1	n	u	u	u	n	u
CCCCN1C(=O)C(CC(=O)NCCCCc2ccccc2)CC(C(=O)N2CCCCCC2)=C1C (stereo not given)	n	18.4µM	u	n	n	18.4µM
COc1ccc(-c2nc(CS(=O)CC(=O)NC(C)CCc3ccccc3)c(C)o2)cc1OC (stereo not given)	n	u	n	n	n	u
Cc1ccc(NC(=O)c2c(C(F)(F)F)nn(C)c2SCc2cccc(C(F)(F)F)c2)cc1C	n	7.31µM	n	u	n	4.11µM
COc1ccccc1CCNC(=O)C(=O)Nc1cc2c3c(c1)CC(=O)N3CCC2	n	u	u	u	n	u
CN(CC(=O)Nc1ccc(OC(F)(F)F)cc1)C(=O)Cn1c(=O)cnc2ccccc21	n	n	n	n	n	u
SMILES	HT1080 IDH1KD tx	TDP1 cell CPT	KB-V1 cytotox	KB-3-1 tox	HT1080NT lethal	DT40 TDP1 no CPT
COc1ccc(C=O)cc1CSc1ncccc1C(=O)O	n	n	u	n	n	n
O=C(N/N=C/C=C/c1ccccc1)c1cccc(Br)c1	u	u	u	n	u	21µM
O=C1Cc2ccccc2C(=O)N1	n	1.5µM	n	n	n	1.2µM
CCOc1c2ccc(C(=O)N[C@H](C)C3CCCCC3)cc2nn1CCOC	n	1.8µM	n	n	n	1µM
O=C(CCS(=O)(=O)c1nc(-c2ccc3c(c2)OCO3)cc(C(F)(F)F)n1)Nc1ccccc1C(F)(F)F	x	u	n	n	x	23µM
COc1ccc2c(c1)CCc1cc(C(=O)N3CCN(c4ccc(N5CCOCC5)nn4)CC3)sc1-2	n	20.6µM	n	n	n	u
Cn1c(N)c(C(=O)COC(=O)CC2CC3CCC2C3)c(=O)n(C)c1=O (stereo not given)	n	n	n	n	n	n
Cc1ccc(NC(=O)CN2C(=O)CCc3ccccc32)cc1C	x	u	n	n	x	u
CCC(O)CNC(=O)c1cnn(-c2ncc3c(n2)-c2ccccc2CCC3)c1C1CC1 (stereo not given)	x	n	x	x	x	u
COc1ccc(-c2c[n+]3c(n2-c2ccccc2)SCC3)cc1	u	8.2µM	n	4.1µM	n	4.6µM
Cc1ccc2cc(N)ccc2n1	n	n	n	n	n	n
COc1ccc(Cl)cc1NC(=O)COC(=O)CC(C)(C)CC1=NS(=O)(=O)c2ccccc2N1	x	u	n	u	x	21µM
COc1cccc(C2N(Cc3ccccc3)C(=O)C2(F)F)c1OC (stereo not given)	n	n	n	n	n	n
O=C(CBr)c1ccc([N+](=O)[O-])c(CS(=O)(=O)c2ccc(Cl)cc2)c1	n	u	n	n	n	u
O=C(CCN1C(=O)/C(=C\c2ccccc2)SC1=S)N1CCOCC1	n	8.2µM	u	u	n	10.3µM
O=C(CC[C@H]1O[C@@H](n2ccc(=O)[nH]c2=O)[C@H](O)[C@@H]1O)NCc1ccccc1	n	n	n	n	n	n
COc1ccc(C(=O)Nc2cccc(-c3nnc(-c4ccco4)o3)c2)cc1	u	18µM	13µM	u	u	16µM
Brc1ccc(-c2cn3cc(Cc4ccccc4)sc3n2)cc1	x	n	n	n	x	n
CCOC(=O)c1c(C)n(C)c2cc(Br)c(OC)cc12	n	n	u	n	n	n
